Screening data (PubChem BioAssay)
The list is not random: actives were taken first. Their share in the collection is about 11%.
G9a block – blocks human histone lysine methyltransferase G9a; Q96KQ7; G9a H3K9 monomethylation, AlphaScreen, 2 h; Potency, µM (titrated, usually from 102 µM), for the others: at the top dose activity, negative = inhibition, actives largely listed as inhibitors; hit rate 8.8% among 350,000; AID 504332; note: % is set by controls: 0 for no effect and ±100 for the full control effect; nearly all actives have a fitted effect of over 75% in size
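Signal arises when biotinylated H3K9 peptide, once monomethylated, bridges streptavidin donor and antibody-captured acceptor beads. Enzyme at 20 nM was preincubated 15 min with test compounds; peptide 500 nM and SAM 20 uM then reacted for 2 h.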
PLK1 PBD inh – PLK1 (human) polo-box domain binding inhibition | Plk1 PBD binding of FITC phosphopeptide, fluorescence polarization | AID 720504 | hit rate 2.8% among 360,000 | Potency, µM, inactives show max response, negative = inhibition, usual class: inhibitors | P53350; note: series mostly up to about 57 µM; % is set by controls: 0 for no effect and ±100 for the full control effect; nearly all actives have a fitted effect of over 65% in size
Target sequence (P53350 whole entry, looked up, the tested form may be a part): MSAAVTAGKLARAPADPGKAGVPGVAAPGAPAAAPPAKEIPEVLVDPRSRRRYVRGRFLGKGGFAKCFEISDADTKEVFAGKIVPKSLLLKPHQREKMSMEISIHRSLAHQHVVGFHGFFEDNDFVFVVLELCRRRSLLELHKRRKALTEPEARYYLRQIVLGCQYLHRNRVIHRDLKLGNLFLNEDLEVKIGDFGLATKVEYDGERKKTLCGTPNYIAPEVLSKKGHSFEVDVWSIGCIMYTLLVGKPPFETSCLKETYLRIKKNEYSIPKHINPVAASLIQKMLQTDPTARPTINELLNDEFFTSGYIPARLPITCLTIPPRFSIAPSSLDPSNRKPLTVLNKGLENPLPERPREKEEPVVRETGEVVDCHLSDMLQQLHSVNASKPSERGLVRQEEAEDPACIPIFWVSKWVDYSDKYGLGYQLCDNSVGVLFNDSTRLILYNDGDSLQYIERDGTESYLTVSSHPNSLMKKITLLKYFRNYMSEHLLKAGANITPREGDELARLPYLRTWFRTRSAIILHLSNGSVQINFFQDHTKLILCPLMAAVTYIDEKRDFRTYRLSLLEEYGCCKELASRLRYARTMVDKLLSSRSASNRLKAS
HP1b chromo inh – HP1-beta chromodomain-methylated histone interaction inhibition; Potency, µM (series often up to 114 µM), inactives show at the highest dose activity change, negative = inhibition, usual class: inhibitors; hit rate 0.56% among 390,000; AlphaScreen HP1-beta / biotin-H3K9me3 peptide binding; note: nearly all actives have a fitted effect of over 70% in size
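HP1-beta protein (50 nM final) preincubated 30 min at room temperature with biotinylated H3(1-18)K9me3 peptide (50 nM) in PBS pH 7.4, 0.01% Tween-20, then compound added for 30 min. AlphaScreen streptavidin donor/nickel chelate acceptor beads (10 ug/mL final), 30 min dark, luminescence read.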
VDR inhibitor – blocks the human vitamin D receptor | P11473 | VDR-SRC2-3 peptide fluorescence polarization, 2 h | Potency, µM, without a hit: max response, negative = inhibition, most hits filed as inhibitors | hit rate 0.93% among 400,000; note: % is set by controls: 0 for no effect and ±100 for the full control effect
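Reagent solutions, kept cold and dark, are dispensed first; compounds are then pinned in at 23 nl, plates briefly spun, and incubated 2 h at ambient temperature. Inhibition of VDR–SRC2-3 peptide binding is read by fluorescence polarization.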
JMJD2A Tudor inh – blocks the human JMJD2A Tudor domain. O75164. hit rate 4.4% among 390,000. AID 504339. AlphaScreen JMJD2A-Tudor / H3K4me3 peptide binding. Potency, µM (series often up to 114 µM), for inactives: at the highest dose activity change, negative = inhibition, actives largely listed as inhibitors; note: % is set by controls: 0 for no effect and ±100 for the full control effect; nearly all actives have a fitted effect of over 50% in size
BAZ2B block – BAZ2B (human) inhibition; AlphaScreen BAZ2B-H3K14Ac peptide displacement; Q9UIF8; hit rate 4.4% among 360,000; Potency, µM (doses to about 114 µM), inactives show at the highest dose activity change, negative = inhibition, hits mostly inhibitors; note: % is set by controls: 0 for no effect and ±100 for the full control effect; nearly all actives have a fitted effect of over 60% in size
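Protein-peptide AlphaScreen: BAZ2B 50 nM, b-H3K14Ac 50 nM, 1x PBS pH 7.4 + 0.01% Tween-20. Preincubation 30 min RT; cpd 30 min RT (top 110 uM); beads 20 min RT, light-protected.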
Active calls of the source: *; [ ] = remark or other dose. Calls come from the whole dose curve; as a rule, active = well fitted curve in the direction sought with a large enough effect; inconclusive = small, poorly fitted or top-dose-only effect, or another doubt; inactive = no such curve, though single readings can be large; an effect the other way counts as inactive or inconclusive. Potency is the fitted concentration of half-maximal effect.

For CCN1C(=O)S/C(=C/c2ccc(Sc3nc4ccccc4[nH]3)o2)C1=O the results were G9a block 11.2µM*, PLK1 PBD inh -9.6%, HP1b chromo inh 17.9%, VDR inhibitor -14.2%, JMJD2A Tudor inh -24.3% and BAZ2B block -2.5%.
`O=C(Nc1ccccc1F)c1nc(SCc2ccccc2F)ncc1Cl` gave G9a block 50.6%[59 µM], HP1b chromo inh 73.3%, VDR inhibitor 14.1%, JMJD2A Tudor inh 5.3% and BAZ2B block 19.4%.
Screening Cc1ccccc1-n1nc2c(c1NC(=O)c1ccco1)CS(=O)(=O)C2 returned G9a block 5.9%, PLK1 PBD inh -5.0%, HP1b chromo inh 59.0%, VDR inhibitor 2.5%, JMJD2A Tudor inh -0.8% and BAZ2B block -4.7%.
CCOc1ccccc1CN(CCc1ccc2c(c1)OCO2)Cc1ccccn1 was read as G9a block 5.01µM*, PLK1 PBD inh -4.9%, HP1b chromo inh inconclusive, VDR inhibitor -13.5%, JMJD2A Tudor inh 3.16µM* and BAZ2B block 35.5µM*.
For CCN(CC)CCN1CCn2c3c(c4cc(C)ccc42)CCCC31 (stereo unspecified) the results were G9a block inconclusive, PLK1 PBD inh inconclusive, HP1b chromo inh 6.3%, VDR inhibitor -3.8%, JMJD2A Tudor inh 56.2µM* and BAZ2B block inconclusive.
For CCCc1nc2sc3c(SCC(=O)NCc4ccco4)ncnc3c2c2c1CCC2 the results were G9a block 39.8µM*, PLK1 PBD inh inconclusive, HP1b chromo inh inconclusive, VDR inhibitor -29.5%, JMJD2A Tudor inh 22.4µM* and BAZ2B block 28.2µM*.
`Cc1ccc(-c2csc3ncnc(NCCC(=O)O)c23)cc1C` gave G9a block 21.7%, PLK1 PBD inh -6.0%, HP1b chromo inh 28.6%, VDR inhibitor 12.9%, JMJD2A Tudor inh -16.7% and BAZ2B block 9.8%.
Screening CCCCCCCCN1C(=O)[C@H](CC(=O)NCCc2ccccc2OC)C[C@@]2(C(=O)OC)CCCCC=C12 returned PLK1 PBD inh 0.8%.
Screening CCN1CCOC(=O)C1CC(=O)Nc1cccc(OC)c1 (stereo unspecified) returned G9a block inconclusive, HP1b chromo inh 3.8%, VDR inhibitor -19.7%, JMJD2A Tudor inh -7.5% and BAZ2B block -30.4%.
Screening CCn1c(SCC(=O)c2ccc(CNC(C)=O)o2)nnc1-c1cccs1 returned G9a block 17.8µM*, PLK1 PBD inh -27.5%, HP1b chromo inh 22.0%, VDR inhibitor 3.2%, JMJD2A Tudor inh inconclusive and BAZ2B block -29.4%.
`CC[C@H](C)[C@H](NC(=O)[C@H](CCC(=O)O)NC(=O)CNC(=O)[C@@H](NC(=O)[C@@H]1CCCN1C(=O)[C@@H](NC(=O)[C@@H]1CCCN1C(=O)[C@@H]1CCCN1C(=O)[C@H](CC(N)=O)NC(=O)[C@H](CC(N)=O)NC(=O)[C@@H](NC(=O)[C@H](CCSC)NC(=O)[C@H](Cc1c[nH]c2ccccc12)NC(=O)CNC(=O)[C@@H](NC(=O)[C@H](CCC(N)=O)NC(=O)[C@@H](N)CCC(=O)O)[C@@H](C)CC)[C@@H](C)O)[C@@H](C)CC)C(C)C)C(=O)O` gave VDR inhibitor 1.4%.
For CCCCNC(=S)NNC(=O)c1cc(-c2cccnc2)nc2ccccc12 the results were G9a block 79.4µM*, PLK1 PBD inh -4.7%, HP1b chromo inh 19.5%, VDR inhibitor -9.1%, JMJD2A Tudor inh -18.8% and BAZ2B block -14.1%.
For CCOc1ccc(NC(=O)CSc2ncc(-c3ccc(F)cc3)n2Cc2ccco2)cc1 the results were G9a block inconclusive, PLK1 PBD inh -14.1%, HP1b chromo inh -17.7%, VDR inhibitor -2.8%, JMJD2A Tudor inh -17.6%[11.4 µM] and BAZ2B block 8.91µM*.
COc1ccccc1-c1c(C)nn2c(N3CCN(c4ccccc4OC)CC3)cc(C)nc12 was read as G9a block inconclusive, PLK1 PBD inh 21.2µM*, HP1b chromo inh 10.3%, VDR inhibitor -23.8%, JMJD2A Tudor inh inconclusive and BAZ2B block -4.9%.
`CCc1nc2ccc(C(=O)NCCOc3ccc(OC)cc3)cn2c1N(CC)CCN(C)C` gave PLK1 PBD inh 2.0%.
O=C(CSc1n[nH]c(-c2ccccc2)n1)N1CCOCC1 was read as G9a block 2.8%, PLK1 PBD inh -5.4%, HP1b chromo inh 24.0%, VDR inhibitor -16.6%, JMJD2A Tudor inh 2.1% and BAZ2B block inconclusive.
For O=Cc1ccc2cccnc2n1 the results were G9a block 39.8µM*, PLK1 PBD inh -12.7%, HP1b chromo inh 43.9%, VDR inhibitor -19.9%, JMJD2A Tudor inh inconclusive and BAZ2B block -7.6%.
CCN1C(=O)CCN(C2CCCC2)c2nc(Nc3ccc(C(=O)NC4CCN(C)CC4)cc3OC)ncc21 was read as PLK1 PBD inh -23.2%, HP1b chromo inh 37.5%, VDR inhibitor -14.1% and JMJD2A Tudor inh inconclusive.
For Cc1ccccc1CSc1nnc2[nH]c(=O)cc(C)n12 the results were G9a block -0.8%[59 µM], HP1b chromo inh 43.5%, VDR inhibitor 12.0%, JMJD2A Tudor inh -8.4% and BAZ2B block 1.9%.
`CCCCC(CC)C(=O)Nc1cc(C(=O)NCCC)ccc1N1CCC2(CC1)CC(c1cccc(Br)c1)=NO2` (stereo unspecified) gave G9a block 0.8%[2.33 µM], PLK1 PBD inh 3.8%, HP1b chromo inh 40.5%, VDR inhibitor -15.7%, JMJD2A Tudor inh -13.7% and BAZ2B block -17.3%.
Screening COc1ccc(COCC(O)CN2CCN(S(=O)(=O)c3c(F)cccc3F)CC2)cc1OC (stereo unspecified) returned PLK1 PBD inh 2.2%, HP1b chromo inh 23.7%, VDR inhibitor -9.8% and JMJD2A Tudor inh -24.1%.
`CCCN(CCC)C(=O)CSc1ncccc1C(=O)O` gave G9a block inconclusive, PLK1 PBD inh -6.0%, HP1b chromo inh 23.2%, VDR inhibitor 3.7%, JMJD2A Tudor inh 89.1µM* and BAZ2B block -1.5%.
NC(=O)c1ccc(SCC(=O)OCC(=O)NCC2CCCCC2)c([N+](=O)[O-])c1 was read as G9a block 44.7µM*, PLK1 PBD inh -13.7%, HP1b chromo inh 14.0%, VDR inhibitor -3.7%, JMJD2A Tudor inh -6.4% and BAZ2B block 8.1%.
For Cc1ccc2nc(-c3cccnc3)oc2c1 the results were G9a block 49.3%[12.7 µM], PLK1 PBD inh -8.8%, HP1b chromo inh 23.1%, VDR inhibitor inconclusive, JMJD2A Tudor inh -14.2%[57.1 µM] and BAZ2B block 7.9%.
Screening O=C(NC1CCCCC1)N(CCN1CCCC1)Cc1cc2cc3c(cc2[nH]c1=O)OCCO3 returned G9a block 39.8µM*, PLK1 PBD inh -2.4%, HP1b chromo inh 17.4%, VDR inhibitor 0.8%, JMJD2A Tudor inh -29.1% and BAZ2B block 7.7%.
CC(C)c1ccc(CN2CCN(S(=O)(=O)c3ccc(Cl)s3)CC2)cc1 was read as G9a block 6.8%[2.33 µM], PLK1 PBD inh 3.9%, HP1b chromo inh 66.1%, VDR inhibitor 2.7%, JMJD2A Tudor inh 22.9% and BAZ2B block 2.8%.
Screening COc1ccc2c(C)c(CC(=O)NCCc3ccc(Cl)cc3)c(=O)oc2c1C returned G9a block 12.3%[59 µM], HP1b chromo inh 65.1%, VDR inhibitor -0.1%, JMJD2A Tudor inh -3.1% and BAZ2B block 29.1%.
`N#Cc1ccccc1N1CCN(C(=O)c2ccc(NC(=O)c3ccc(Br)o3)cc2)CC1` gave G9a block 14.2%[2.33 µM], PLK1 PBD inh -16.8%, HP1b chromo inh -27.0%, VDR inhibitor -17.8%, JMJD2A Tudor inh 56.2µM* and BAZ2B block 50.1µM*.
O=C(O)c1ccc(N/N=C/c2cn(Cc3ccc(F)cc3)c3ccccc23)cc1 was read as G9a block 44.7µM*, PLK1 PBD inh 23.8µM*, HP1b chromo inh -30.9%, VDR inhibitor inconclusive, JMJD2A Tudor inh 56.2µM* and BAZ2B block 44.7µM*.
